Compound activity: PubChem, National Center for Advancing Translational Sciences (NCATS)
FLuc counter – counter-screen for miR-21 project: firefly luciferase inhibitors or activators | purified FLuc, Km substrates, luminescence inhibition | Potency, µM (highest dose often 57.5 µM), for inactives: top-dose activity change, negative = inhibition, hits mostly inhibitors | actives 6.9% (n = 360,000);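 further: plate controls were vehicle for no effect and reference inhibitor for full effect; nearly all actives have a fitted effect of over 55% in size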
Target sequence (P08659 whole entry, looked up): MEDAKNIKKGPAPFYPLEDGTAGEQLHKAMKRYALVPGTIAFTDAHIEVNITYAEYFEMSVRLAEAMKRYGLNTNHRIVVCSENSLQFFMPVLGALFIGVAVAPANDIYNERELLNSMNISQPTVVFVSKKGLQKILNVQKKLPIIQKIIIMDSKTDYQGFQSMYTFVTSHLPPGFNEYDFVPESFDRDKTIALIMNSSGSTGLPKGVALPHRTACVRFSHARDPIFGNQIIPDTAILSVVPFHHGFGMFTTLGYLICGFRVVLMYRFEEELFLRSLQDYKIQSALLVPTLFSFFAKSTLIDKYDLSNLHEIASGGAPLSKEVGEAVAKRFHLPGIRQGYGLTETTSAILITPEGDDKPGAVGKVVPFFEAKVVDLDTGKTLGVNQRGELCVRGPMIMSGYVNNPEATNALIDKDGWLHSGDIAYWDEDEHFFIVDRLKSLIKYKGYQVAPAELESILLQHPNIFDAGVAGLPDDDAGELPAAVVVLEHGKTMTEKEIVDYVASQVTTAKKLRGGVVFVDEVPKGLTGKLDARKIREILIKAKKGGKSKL
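Biochemical qHTS of compounds, final roughly 60 µM downward over six points, against 10 nM purified firefly luciferase using Km concentrations of substrates (10 uM D-luciferin, 10 uM ATP) in Tris acetate pH 7.5 buffer; luminescence output.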
NPC1 promoter act – NPC1 promoter activation | actives 2.4% (n = 320,000) | Huh7 NPC1 promoter luciferase reporter, 24 h | Potency, µM (highest dose often 9.22 µM), for inactives: at the top dose activation, actives largely listed as activators; further: % of control where 0% means no effect; nearly all actives have a fitted effect of over 60% in size
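Stable NPC1-promoter luciferase Huh7 line; cpd (DMSO) 24 h, 37 °C, 5% CO2; Amplite luciferase reagent 10 min RT; luminescence readout. qHTS format.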
ELG1 genotox – inducers of genotoxicity in HEK293T ELG1-luciferase cells; HEK293T ELG1-luciferase reporter, luminescence, 16 h; actives 1.3% (n = 330,000); Potency, µM (series often up to 46 µM), for the others: at the highest dose activity change, positive = activation, usual class: activators; AID 504466; further: % of control where 0% means no effect; nearly all actives have a fitted effect of over 60% in size
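ELG1-luciferase HEK293T cells, 2,000/well; compound pinned in; 16 hr, 37 °C, 5% CO2; ONE-Glo, 30 min RT; luminescence on CCD imager.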
ELG1 DNA repair – ELG1-dependent DNA repair inhibition; HEK293T ELG1-luciferase reporter, luminescence, 16 h; DNA damage induced by 5-fluorouridine; Potency, µM (doses to about 46.1 µM), without a hit: top-dose activity change, negative = inhibition, actives largely listed as inhibitors; actives 2.3% (n = 330,000); AID 504467; further: on the % scale 0 is the no-effect control and ±100 the full control effect; nearly all actives have a fitted effect of over 55% in size
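HEK293T cells expressing luciferase-tagged ELG1 (2,000/well) received 5-Fluorouridine plus compound or DMSO for 16 hr at 37 °C. Luciferase was read by ONE-Glo luminescence after 30 min at room temperature.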
Rab9 promoter act – activators of Rab9 promoter. actives 2.8% (n = 320,000). Huh7 Rab9 promoter-luciferase reporter, luminescence, 24 h. AID 485297. Potency, µM (doses to about 9.22 µM), inactives show at the top dose activation, negative = inhibition, most hits filed as activators; further: % of control where 0% means no effect; nearly all actives have a fitted effect of over 60% in size
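Measured in stably transfected Huh7 cells bearing a Rab9 promoter–luciferase construct: 24 h compound treatment at 37 °C, followed by luminescence detection.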
SMN2 splice enh – increases expression of the SMN2 splice variant | HEK293 SMN2-luciferase splicing reporter, luminescence, 30-36 h | Potency, µM (top dose mostly 46.1 µM), for inactives: at the top dose activity change, positive = activation, hits mostly activators | actives 2.8% (n = 210,000) | AID 1458; further: % of control where 0% means no effect; nearly all actives have a fitted effect of over 55% in size
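HEK293 cells carry an SMN2 […]–luciferase reporter in which exon 7 inclusion puts luciferase in frame. Cells were plated 10-12 h before compound addition, then incubated 30-36 h at 37C. ONE-Glo luminescence was read; sodium butyrate at 4.5 mM final served as control.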
Numbers without * were called inactive; ? = inconclusive; . = no result given; [ ] = dose if it differs, or a comment. A selection: hits, their analogues and other compounds. The true share with any hit is near 9.4%. The call rests on the fitted dose curve; in most records, active means well fitted curve in the direction sought with a large enough effect; inconclusive means small, poorly fitted or top-dose-only effect, or another doubt; inactive means no such curve, though single readings can be large; an effect the other way counts as inactive or inconclusive. Potency means the concentration at half of the fitted maximal effect.

SMILES	FLuc counter	NPC1 promoter act	ELG1 genotox	ELG1 DNA repair	Rab9 promoter act	SMN2 splice enh
CCOc1ccc(/C=N/NC(=O)c2cc3c(OC)cccc3[nH]2)cc1	?	-5%	6%	-7%	-5%	.
O=C(CNc1ccccc1OC(F)F)N1CCc2ccccc21	?	3.2µM*	?	?	3.2µM*	14µM*
COc1ccccc1NC(=O)c1cnc(SCC(=O)N2CCCc3ccccc32)n(C)c1=O	1.7µM*	.	.	.	.	.
COCCNC(=S)N1CCc2cc(OC)c(OC)cc2C1COc1ccc(F)cc1 (centres undefined)	-1%	-6%	-2%	16µM*	4%	10%
Cc1ccc(OC(=O)COc2ccccc2)c(-n2nc3ccccc3n2)c1	8.5µM*	3.5µM*	7.3µM*	?	2µM*	20%
CC(C)Cn1c(N)c(C(=O)COC(=O)c2ccc(Br)cc2)c(=O)n(C)c1=O	.	.	-2%	21µM*	.	.
Cc1cc(C)cc(-n2c(C)cc(/C=N\NC(=O)COc3cccc4cccnc34)c2C)c1	?	-2%	-4%	-28%	2%	3%
CC(=O)c1ccc(NC(=O)CSc2nnc3ccc(-c4ccc(Cl)cc4)nn23)cc1	-1%	.	.	.	.	.
COc1cccc(N2CCN(CC(=O)Nc3ccccc3C(=O)NCCc3ccccc3)CC2)c1	.	3.2µM*	0%	?	3.5µM*	.
CCOC(=O)c1c(C)nc(-c2ccccc2)nc1N	-15%[2.3 µM]	4%	18µM*	?	?	.
COc1ccc(OCC(=O)Nc2cccc(OC)c2)cc1	-15%[2.3 µM]	2%	?	?	-4%	.
O=C(O)c1ccc(C=C(c2nc3ccccc3s2)c2nc3ccccc3s2)cc1	12µM*	-3%	-1%	-1%	2%	0%
CC1(C)CC(=O)c2c(O)cc(OCC(=O)N3CCN(c4ccc(F)cc4)CC3)cc2O1	21µM*	-3%	-13%	?	4%	.
COc1cccc(C(=O)Nc2c3c(nn2-c2ccc(C)cc2C)CS(=O)(=O)C3)c1OC	4%	.	.	.	.	.
CCN1CCN(S(=O)(=O)c2ccc(Cl)c(C(=O)NCCc3ccccc3)c2)CC1	?	?	16µM*	?	?	.
COc1ccc(-c2cccc(NS(=O)(=O)c3ccc(NC(C)=O)cc3)c2)nn1	-11%	.	.	.	.	.
COc1cccc(/C=N/Nc2nn3cnnc3c3ccccc23)c1	11µM*	25%	8%	?	16%	-4%
N/C(=N\OC(=O)c1cccc2ccccc12)c1cccc([N+](=O)[O-])c1	?	12%	1%	7%	15%	13%
CN(C)c1ccc(NC(=S)c2ccc3ccccc3n2)cc1	17µM*	?	?	?	24%	.
CCOc1ccc(NC(=O)CC2C(=O)N(c3ccc(Cl)cc3)C(=O)N2Cc2cccs2)cc1 (centres undefined)	1%	.	.	.	.	.
O=C(c1cc(-c2ccc(F)cc2)on1)N1CCCCCC1	5.4µM*	0.89µM*	?	?	1.4µM*	.
ON=C1CCCCC1	.	.	.	.	.	-9%
Cc1ccc(S(=O)(=O)c2cnc(SC(C)C(=O)Nc3ccccc3)[nH]c2=O)cc1 (centres undefined)	?	.	.	.	.	1%
COc1ccc2oc(-c3cccc(NC(=O)c4ccc(C#N)cc4F)c3)nc2c1	-3%	.	.	.	.	-6%
CCc1ccc(-n2c(=O)c3ccc(C(=O)NCCc4ccccc4)cc3n(Cc3ccccc3C#N)c2=O)cc1	3%	.	.	.	.	23%
SMILES	FLuc counter	NPC1 promoter act	ELG1 genotox	ELG1 DNA repair	Rab9 promoter act	SMN2 splice enh
O=C(Nc1ccccc1)c1ccc(-c2ccc(F)cc2)s1	?	?	7.3µM*	?	?	?
O=C(Nc1nccs1)c1ccc(N2C(=O)C3CCCCC3C2=O)cc1 (centres undefined)	21µM*	11%	?	?	16%	23%
COc1cc(NC(=O)c2cccs2)c(OC)cc1NC(=O)CCC(=O)Nc1ccc2ncccc2c1	4%	0%	-14%	15µM*	-5%	.
CCOC(=O)c1nn(-c2ccc(F)cc2)cc1O	?	?	?	?	?	-17%
Cc1ccc(Cl)cc1N1CCN(C(=O)C2CCN(S(=O)(=O)c3c(C)nn(C)c3C)CC2)CC1	1%	-2%	-10%	18µM*	1%	-30%
COc1ccc(CN(C(=O)Cc2c[nH]c3ccccc23)C(C(=O)NC2CCCCC2)c2ccc(C)o2)cc1 (centres undefined)	7%	1%	-35%	21µM*	-2%	-46%
CCc1ccccc1NC(=O)c1noc2c1CC(C(C)(C)C)CC2 (centres undefined)	-6%	.	.	.	.	-20%
Nc1ccc(NC(=O)c2ccc(C(=O)Nc3ccc(N)cc3)cc2)cc1	-1%	14%	-1%	11%	19%	.
COc1ccc(NC(=O)Cc2ccc(C)c(C)c2)cc1S(=O)(=O)N1CCCCC1	.	.	-5%	26µM*	.	.
COc1cc(OC)c(NC(=O)c2ccccc2F)cc1Cl	?	6%	3%	5%	14%	13%
Cc1ccc(N2C(=O)c3n[nH]c(C)c3C2c2ccco2)cc1 (centres undefined)	8.5µM*	?	?	?	23%	?
Cc1ccc([N+](=O)[O-])cc1S(=O)(=O)Nc1cccc(-c2ccc(N3CCOCC3)nn2)c1	3µM*	20%	9.2µM*	?	?	.
